Measured values reported in PubChem BioAssay AID463173 (ICCB-Longwood Screening Facility, Harvard Medical School, 2010).
About 1,700 (3.3%) of roughly 52,000 compounds were called active. Only a selection was taken, and actives are over-represented in it overall. A number with no mark means an inactive call. Cut-off read from the data, not from the text of the source: active = survival mostly below about 52% (no sharp cut-off); inactive = mostly above about 56%.

Test system: Wild type
Assay: growth inhibition of S. aureus wild type versus tarO mutant, primary screen, teichoic acid synthesis inhibitors, RN4220, OD600 (AID 463173)
Details: S. aureus RN4220 wild type/DeltatarO growth, OD600, 18 h, stronger effect = lower value, screened at 18.75 µg/mL (by protocol)

Row | SMILES | survival
1 | CC(C)Nc1nc(NC(C)C)nc(N(C)C)n1 | 115%
2 | Cc1ccc2oc(=O)c(-c3nc(-c4cccs4)no3)cc2c1 | 94%
3 | Cc1ccc2c(CNCCc3ccccc3)c(C(=O)O)n(Cc3ccccc3C)c2c1 | 1% (active)
4 | CCOC(=O)c1c(NC(=O)c2ccc(OC)cc2)sc2c1CCCCC2 | 7% (active)
5 | Cc1cccc(C)c1OCCCn1c(CCNC(=O)C2CCCCC2)nc2ccccc21 | 28% (active)
6 | COc1ccc(CC(=O)NCCc2csc(-c3cccc(C)c3)n2)cc1 | 74%
7 | Cc1ccc(CNC(=O)c2cc(Sc3ccc(F)cc3F)nc3ccccc23)cc1 | 94%
8 | Cc1cccc(Cn2c(SCc3ccc(C(=O)NCc4ccccc4F)cc3)nc3ccncc32)c1 | 80%
9 | CCc1ccccc1NC(=O)CC1NCCNC1=O (stereo not drawn) | 87%
10 | CCc1nnc(NC(=O)CSc2nccn2-c2ccc(OC)cc2)s1 | 135%
11 | CC1CCN(S(=O)(=O)c2ccc3c(c2)N(CC(=O)NCCN(C)C)C(=O)CO3)CC1 | 76%
12 | COc1ccccc1-c1c(C)nn2c(-c3ccccc3)cc(-c3ccccc3)nc12 | 77%
13 | COc1ccc(NC(=O)C(CC(C)C)NC(=O)C2CCCCC2)c(OC)c1 (stereo not drawn) | 63%
14 | CCOCN(C(=O)Cn1c(C(C)O)nc2ccccc21)c1c(C)cccc1CC (stereo not drawn) | 117%
15 | CC1CCN(c2ccc(NC(=O)c3cccc(Cl)c3)cc2C(=O)O)CC1 | 76%
16 | COc1ccc(C(=O)N(Cc2cc(OC)c(OC)c(OC)c2)C2CCS(=O)(=O)C2)cc1Cl (stereo not drawn) | 86%
17 | COc1ccc2cc(-c3nc(-c4ccc(N(C)C)cc4)no3)c(=O)oc2c1 | 99%
18 | COc1ccc2c(c1)-c1nc(NC(=O)c3cc(Cl)ccc3OC)sc1CC2 | 74%
19 | O=C(NCCc1ccccc1)c1cnn(-c2ccc(F)cc2)c1-n1cccc1 | 49%
20 | CCOC(=O)c1c(NC(=O)CCCOc2ccccc2C)sc2c1CCC(C)C2 (stereo not drawn) | 6% (active)
21 | CCN(CC)CCCNC(=O)c1ccc2c(c1)N(Cc1c(F)cccc1Cl)C(=O)c1ccccc1S2 | 139%
22 | Cc1cc(C)cc(OCc2cc(=O)n3c(-c4ccccc4)csc3n2)c1 | 88%
23 | CCN(CC)c1nc(-c2ccccc2)nc2ccccc12 | 108%
24 | COc1ccc(C2=C(C)C(=O)N(Cc3ccc(C(=O)NCc4ccccc4C)cc3)S2(=O)=O)cc1 | 66%

Row | SMILES | survival
25 | CCOc1ccc(NC(=O)N(Cc2c[nH]c3ccccc23)C2CCCCCC2)cc1 | 83%
26 | CCn1nnc2cc(C(=O)Nc3ccc(OC)cc3)ccc21 | 73%
27 | CCOCCc1nn2c(=O)cc(COC(=O)c3ccc4c(c3)OCO4)nc2s1 | 133%
28 | O=C(Nc1ccc(Cl)cc1)C1CCN(S(=O)(=O)c2ccc(Br)s2)CC1 | 60%
29 | COc1cccc(CNS(=O)(=O)c2ccc(-c3cc(C(F)(F)F)on3)s2)c1 | 87%
30 | CCn1c2c(c(=O)n3ncc(C(=O)Nc4ccc(OC(F)(F)F)cc4)c13)CN(Cc1ccc(OC)cc1)CC2 | 83%
31 | CC1Cc2ccccc2N1C(=O)c1cc2n(n1)C(C(F)(F)F)CC(c1ccco1)N2 (stereo not drawn) | 110%
32 | CCC(Sc1nnc(C)n2c1cc1occc12)C(=O)Nc1ccccc1OC (stereo not drawn) | 90%
33 | Fc1ccc(-n2ncc3c(N4CCCCCC4)ncnc32)cc1 | 82%
34 | COc1ccc(-c2noc(-c3ccc(N4CCC(C)CC4)c([N+](=O)[O-])c3)n2)cc1OC | 89%
35 | CC(=O)N1CCc2c(sc3c2c(=O)n(-c2ccccc2)c(=O)n3CC(=O)Nc2cccc(C)c2)C1 | 91%
36 | CN(C)c1ccc(N/C=C(\C#N)c2nc3ccccc3[nH]2)cc1 | 118%
37 | CCC(C(=O)NC1CCCCC1)n1c(SCc2ccccc2F)nc2ccncc21 (stereo not drawn) | 73%
38 | CCc1ccc(-c2cc(C)no2)cc1S(=O)(=O)Nc1ccc(Cl)cn1 | -1% (active)
39 | CCCCN(CC)Cc1ccc(CNS(=O)(=O)c2cc3c(cc2Cl)NC(=O)CO3)o1 | -3% (active)
40 | Cc1ccccc1C(=O)Nc1ccc(C(=O)OCc2cc(=O)n3nc(C(C)C)sc3n2)cc1 | 65%
41 | CCCN(c1ccc(C(C)C)cc1)S(=O)(=O)c1ccc2c(c1)oc(=O)n2CC(=O)OCC | 73%
42 | N#Cc1ccc(N2CCCCC2)cc1 | 119%
43 | CCc1ccc(OCCn2c(C3CC(=O)N(Cc4ccc(F)cc4)C3)nc3ccccc32)cc1 (stereo not drawn) | -14% (active)
44 | Cc1ccc(NC(=O)CN2CCSc3ccc(S(=O)(=O)N4CCCC4)cc32)cc1 | 98%
45 | O=C(NCCc1ccc(Cl)cc1)c1nc(-c2cccc(F)c2)n2c1CCCCC2 | 140%
46 | COc1ccc(NC(=O)CCS(=O)(=O)c2nc(-c3cccs3)cc(C(F)(F)F)n2)cc1OC | 100%
47 | CCN1c2ccccc2-c2nc(SCC(=O)Nc3cc(OC)cc(OC)c3)ncc2S1(=O)=O | 32%
48 | CN(C)C(=O)CN(C#N)c1nc(Cl)nc(N(C)C)n1 | 110%

Row | SMILES | survival
49 | Cc1ccc(C)c(NC(=O)Cn2cnc3nc4c(cc3c2=O)CCCC4)c1 | 72%
50 | CCCCN(CCCC)CC(O)Cn1cc(/C=C/C(=O)c2ccccc2)c2ccccc21 (stereo not drawn) | 18% (active)
51 | CCOc1ccc(Nc2nc(N)c(C(=O)c3ccccc3Cl)s2)cc1 | -2% (active)
52 | CCN1CCN(c2cc(C)c3cc(NC(=O)/C=C/c4cccc(OC)c4OC)ccc3n2)CC1 | 83%
53 | CCc1ccc2ncc(C(=O)c3ccc(C)c(C)c3)c(N3CCC(C(N)=O)CC3)c2c1 | 102%
54 | CCc1nn2c(-c3ccco3)ccnc2c1-c1ccc(F)cc1 | 71%
55 | COc1cccc(OCc2nc3ccccc3n2CCOc2cccc(C)c2)c1 | 73%
56 | CCC(Sc1ccc2nnc(CCNS(=O)(=O)c3ccc(OC)cc3)n2n1)C(=O)OC (stereo not drawn) | 84%
57 | Cc1ccc(NC(=O)CSc2nc3nc(C)c(Cc4ccccc4)c(C)n3n2)cc1 | 47%
58 | Cc1ccc(NC(=O)C(Cc2ccccc2)n2cccc2)cc1 (stereo not drawn) | 96%
59 | Cc1ccc(Nc2c(-c3cc(Br)ccc3F)nc3cc(C)ccn23)cc1 | 0% (active)
60 | Cn1c(COc2ccccc2C(C)(C)C)nc2ccccc21 | -17% (active)
61 | COc1ccc(CNC(=O)c2ccc3nc(CCc4ccccc4)oc3c2)cc1 | -2% (active)
62 | COc1ccc(-n2c(-c3ccco3)nc3c(cnn3-c3ccc(Cl)cc3)c2=O)cc1 | 90%
63 | Cc1cccc(C(=O)Nc2ccccc2OCc2cc(=O)n3c(C)csc3n2)c1 | 90%
64 | CCCCNC(=O)C(CC)Sc1nc2ccccc2c(=O)n1CCc1ccc(OC)c(OC)c1 (stereo not drawn) | 127%
65 | Cc1ccc(Nc2c(-c3ccc(C)o3)nc3cccc(C)n23)cc1 | 21% (active)
66 | Cc1ccc2c(=O)c(C(=O)c3ccccc3)cn(CC(=O)Nc3ccccc3C)c2n1 | 65%
67 | COc1ccc(-n2ccnc(NCc3ccccc3Cl)c2=O)cc1OC | 71%
68 | CCCCCOc1ccc(/C=C/C(=O)Nc2sc(C(C)=O)c(C)c2C(=O)OCC)cc1OC | 76%
69 | CCOc1ccc(-n2c(=O)c3c(C)c(C(=O)N(C)C)sc3n(Cc3cc(C)ccc3C)c2=O)cc1 | -3% (active)
70 | NC(=O)c1ccccc1NC(=O)CSc1nc(N)cc(=O)[nH]1 | 111%
71 | Cc1nc(-c2ccccc2)sc1-c1ccc(SCC(=O)Nc2ccccc2)nn1 | 41%
72 | Cc1ccc(NC(=O)CCc2c(C)nc3nc(C)nn3c2C)c(Cl)c1 | 70%

Row | SMILES | survival
73 | Cc1cc(SCC(=O)NCc2ccccc2)nc(=O)[nH]1 | 70%
74 | COc1ccc(Nc2cc(C(=O)NCCCN(C)C3CCCCC3)c3ccccc3n2)c(OC)c1 | 92%
75 | CC(C)c1cnc2c(c1SCC(=O)NC(C)(C)C)c(=O)n(C)c(=O)n2C | 80%
76 | COc1ccc(N2CCN(C(=O)c3cc4c(=O)n(Cc5cccs5)ccc4nc3C)CC2)cc1 | 101%
77 | COc1ccc(-c2nc3sc(CCNS(=O)(=O)c4ccccc4)c(C)n3n2)cc1 | 57%
78 | Cc1ccc(C(=O)N2CCCCC2)cc1NC(=O)c1nsc2ccccc12 | -6% (active)
79 | Cc1ccc2cccc(NC(=O)c3ccc(-c4cccc(Cl)c4)o3)c2n1 | 66%
80 | O=C(Nc1cc(Cl)ccc1Cl)c1cc(S(=O)(=O)NCCc2ccccc2)ccc1F | 133%
81 | CC(Sc1nc(=O)cc(N)n1CCc1ccccc1)C(=O)Nc1ccccc1C#N (stereo not drawn) | 75%
82 | CS(=O)(=O)Nc1ccc2c(c1)OCO2 | 94%
83 | O=c1c2cc3c(cc2n(Cc2ccccc2)c(=O)n1Cc1nc(-c2ccccc2)no1)OCO3 | 112%
84 | CCc1ccc(NC(=O)c2ccc3c(c2)nnn3CC)cc1 | -6% (active)
85 | CCOC(=O)c1c(NC(=O)COc2cccc(C(F)(F)F)c2)sc2c1CCC(C)C2 (stereo not drawn) | 74%
86 | CCCCn1c(=O)c2oc3ccccc3c2n(Cc2ccc(OC)cc2)c1=O | 115%
87 | COc1ccccc1N1CCN(CC(O)COc2cc(C)cc(C)c2)CC1 (stereo not drawn) | 82%
88 | O=C(Nc1ccc(-c2nc3ccccc3s2)c(O)c1)c1ccc(Br)cc1 | 85%
89 | Cc1cccc(Cn2nnc3c(=O)[nH]c(C4CCN(C(=O)c5ccc(F)cc5)CC4)nc32)c1 | 29%
90 | O=C(Nc1ccccc1Cl)c1sc2cccc(Cl)c2c1Cl | 72%
91 | Cc1cc(N2CCN(c3cccc(C(F)(F)F)c3)CC2)n2nc(-c3ccccc3C)nc2n1 | 11% (active)
92 | CCOC(=O)c1[nH]c2c(c1Cc1ccccc1OC)C(=O)CC(c1ccccc1)C2 (stereo not drawn) | 126%
93 | Nc1c(C(=O)c2ccc(F)cc2)sc(Nc2ccccc2F)c1S(=O)(=O)c1ccc(Br)cc1 | 74%
